Test results: PubChem BioAssay
Inconclusive results are not listed. The source made the active and inactive calls.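 Rule for the calls, unless noted: active = normalized viability below 100% at a tested concentration; inactive = the rest.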

Tests used:
[1] = growth inhibition of DIPG glioma cells, dose response, cell-based, SU-DIPG-XVII, MIPE5.0, CellTiter-Glo, qHTS (AID 1347060; cut-off not given, nearly all actives have AC50 up to about 26 µM;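 for AC50: cells exposed to compound for 48 hours before viability readout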); conditions: SU-DIPG-XVII viability, CellTiter-Glo ATP luminescence
[2] = growth inhibition of DIPG glioma cells, dose response, cell-based, SU-DIPG-XIII, MIPE4.0, CellTiter-Glo, qHTS (AID 1347061; cut-off not given, nearly all actives have AC50 up to about 37 µM;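 note: cells exposed to compound for 48 hours before readout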); conditions: SU-DIPG-XIII viability, CellTiter-Glo ATP luminescence
[3] = growth inhibition of DIPG glioma cells, dose response, cell-based, JHH-DIPG-1, MIPE4.0, CellTiter-Glo, qHTS (AID 1347062; cut-off not given, nearly all actives have AC50 up to about 27 µM;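 for AC50: cells exposed to compound for two days before readout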); conditions: JHH-DIPG-1 viability, CellTiter-Glo ATP luminescence
[4] = growth inhibition of DIPG glioma cells, dose response, cell-based, SU-DIPG-IV, MIPE4.0, CellTiter-Glo, qHTS (AID 1347063; cut-off not given, nearly all actives have AC50 up to about 30 µM;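 note: compound exposure lasted 48 hours before the viability readout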); conditions: SU-DIPG-IV viability, CellTiter-Glo ATP luminescence
[5] = growth inhibition of DIPG glioma cells, dose response, cell-based, SU-DIPG-XIII, MIPE5.0, CellTiter-Glo, qHTS (AID 1347064; cut-off not given, nearly all actives have AC50 up to about 23 µM;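 note: cells exposed to compound for 48 hours before the viability read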); conditions: SU-DIPG-XIII viability, CellTiter-Glo ATP luminescence
[6] = viability loss in pontine glioma line – cell-based, SU-DIPG-XXV, MIPE5.0, CellTiter-Glo, qHTS, dose response (AID 1347065; cut-off not given, nearly all actives have AC50 up to about 26 µM;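 note: cells exposed to compound for 48 hours before ATP readout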); conditions: CellTiter-Glo ATP luminescence
[7] = JHH-DIPG-1 glioma cell viability, MIPE5.0 library, CellTiter-Glo luminescence, qHTS (AID 1347067; cut-off not given, nearly all actives have AC50 up to about 26 µM;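 note: cells exposed to compound for 48 hours before readout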); conditions: JHH-DIPG-1 glioma viability, CellTiter-Glo ATP luminescence
[8] = modifiers of HSF1 nuclear foci, imaging, Selleck Cancer Library (AID 1347162; in the data active = plate-normalised HSF1 focus index below about 0.46); conditions: human cells, at 10 µM; SSMD: measured here: HSF1 foci SSMD mean; cell count: measured here: cell number; plate-normalised HSF1 focus index: stronger effect = lower value
[9] = SU-DIPG-VI glioma cell viability, MIPE4.0 library, CellTiter-Glo luminescence, qHTS (AID 1347066; cut-off not given, nearly all actives have AC50 up to about 30 µM;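 note: cells exposed to compound for 48 hours before readout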); conditions: CellTiter-Glo ATP luminescence
[10] = SU-DIPG-XXV glioma cell viability, MIPE5.0 library, qHTS (AID 1347068; cut-off not given, nearly all actives have IC50 up to about 30 µM;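 for IC50: cells exposed to compound for 48 hours before viability readout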)
[11] = ovarian cancer cell viability with rucaparib, profiling panel, oncology-focused library, rucaparib conditional (AID 1508598); conditions: patient-derived ovarian cancer cells, CellTiter-Glo viability, 144 h, stronger effect = lower value
[12] = sensitizers of A549 cells to miR-34 induction, primary screen, imaging, A549 dox-inducible miR-34, nuclei and caspase counts (AID 1347080;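 active = compounds whose cell count with miR-34 switched on is under 0.7 times the count with it off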); conditions: A549 miR-34 inducible, Hoechst nuclei count, 48 h
[13] = survival rescue of mitochondrial mutant cells in low glucose, primary screen, MELAS cybrids, Rieske KO mouse fibroblasts, CellTiter-Glo (AID 1508586;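 active = mean z-score across replicates of 1.96 or higher in either the MELAS or the Rieske mutant cell line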;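 note: z relative to plate mean and SD of compound and empty wells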)
[14] = at 0.000305 µM, OCI-C5x cells, with rucaparib 10 µM, 100% = cells with rucaparib alone
[15] = at 0.000305 µM, OCI-C5x cells, without rucaparib
[16] = at 0.000305 µM, OCI-P5x cells, with rucaparib 20 µM, 100% = cells with rucaparib alone
[17] = at 0.000305 µM, OCI-P5x cells, without rucaparib
[18] = at 0.00122 µM, OCI-C5x cells, with rucaparib 10 µM, 100% = cells with rucaparib alone
[19] = at 0.00122 µM, OCI-C5x cells, without rucaparib
[20] = at 0.00122 µM, OCI-P5x cells, with rucaparib 20 µM, 100% = cells with rucaparib alone
[21] = at 0.00122 µM, OCI-P5x cells, without rucaparib
[22] = at 0.00488 µM, OCI-C5x cells, with rucaparib 10 µM, 100% = cells with rucaparib alone
[23] = at 0.00488 µM, OCI-C5x cells, without rucaparib
[24] = at 0.00488 µM, OCI-P5x cells, with rucaparib 20 µM, 100% = cells with rucaparib alone
[25] = at 0.00488 µM, OCI-P5x cells, without rucaparib
[26] = at 0.0195 µM, OCI-C5x cells, with rucaparib 10 µM, 100% = cells with rucaparib alone
[27] = at 0.0195 µM, OCI-C5x cells, without rucaparib
[28] = at 0.0195 µM, OCI-P5x cells, with rucaparib 20 µM, 100% = cells with rucaparib alone
[29] = at 0.0195 µM, OCI-P5x cells, without rucaparib
[30] = at 0.0781 µM, OCI-C5x cells, with rucaparib 10 µM, 100% = cells with rucaparib alone
[31] = at 0.0781 µM, OCI-C5x cells, without rucaparib
[32] = at 0.0781 µM, OCI-P5x cells, with rucaparib 20 µM, 100% = cells with rucaparib alone
[33] = at 0.0781 µM, OCI-P5x cells, without rucaparib
[34] = at 0.313 µM, OCI-C5x cells, with rucaparib 10 µM, 100% = cells with rucaparib alone
[35] = at 0.313 µM, OCI-C5x cells, without rucaparib
[36] = at 0.313 µM, OCI-P5x cells, with rucaparib 20 µM, 100% = cells with rucaparib alone
[37] = at 0.313 µM, OCI-P5x cells, without rucaparib
[38] = at 1.25 µM, OCI-C5x cells, with rucaparib 10 µM, 100% = cells with rucaparib alone
[39] = at 1.25 µM, OCI-C5x cells, without rucaparib
[40] = at 1.25 µM, OCI-P5x cells, with rucaparib 20 µM, 100% = cells with rucaparib alone
[41] = at 1.25 µM, OCI-P5x cells, without rucaparib
[42] = at 5 µM, OCI-C5x cells, with rucaparib 10 µM, 100% = cells with rucaparib alone
[43] = at 5 µM, OCI-C5x cells, without rucaparib
[44] = at 5 µM, OCI-P5x cells, with rucaparib 20 µM, 100% = cells with rucaparib alone
[45] = at 5 µM, OCI-P5x cells, without rucaparib

CC(C)Oc1cc(Nc2nc(N[C@@H](C)c3ccc(F)cn3)ncc2Cl)[nH]n1
active: AC50 [1] 1.05 µM | AC50 [2] 11.8 µM | AC50 [3] 10.5 µM | AC50 [4] 6.62 µM | AC50 [5] 1.18 µM | AC50 [6] 0.742 µM | AC50 [7] 5.9 µM
inactive: plate-normalised HSF1 focus index [8] 0.979
-0.66: SSMD [8]
6860: cell count [8]

CC[C@H](/C=C/[C@@H](C)[C@H]1CC[C@H]2[C@@H]3CC=C4C[C@@H](O)CC[C@]4(C)[C@H]3CC[C@]12C)C(C)C
inactive: outcome [1] | outcome [2] | outcome [3] | outcome [4] | outcome [6] | outcome [9] | outcome [7] | outcome [10]

Cc1nc2cnc3ccc(C#Cc4cccnc4)cc3c2n1-c1ccc(C(C)(C)C#N)cc1
active: AC50 [1] 0.468 µM | AC50 [2] 0.59 µM | AC50 [3] 0.166 µM | AC50 [4] 0.0296 µM | AC50 [6] 0.209 µM | AC50 [9] 1.18 µM | AC50 [7] 1.66 µM | IC50 [10] 2.63 µM

CC(C)Nc1cc(C(F)(F)F)cc2nc(NC(=O)c3cccnc3)nn12
inactive: outcome [1] | outcome [2] | outcome [3] | outcome [4] | outcome [6] | outcome [9] | outcome [7] | outcome [10]

CN(C)C/C=C/C(=O)Nc1cc2c(Nc3ccc(F)c(Cl)c3)ncnc2cc1O[C@H]1CCOC1
inactive: plate-normalised HSF1 focus index [8] 0.64 | viability [11, 14] 118% | viability [11, 15] 114% | viability [11, 16] 123% | viability [11, 17] 107% | viability [11, 18] 116% | viability [11, 22] 107% | viability [11, 24] 117% | viability [11, 28] 102% | viability [11, 32] 122% | viability [11, 36] 120%
active: AC50 [1] 13.2 µM | AC50 [2] 23.5 µM | AC50 [3] 16.6 µM | AC50 [4] 16.6 µM | AC50 [6] 8.33 µM | AC50 [9] 29.6 µM | AC50 [7] 9.34 µM | IC50 [10] 4.17 µM | viability [11, 19] 100% | viability [11, 20] 97.9% | viability [11, 21] 99.7% | viability [11, 23] 80.6% | viability [11, 25] 99.9% | viability [11, 26] 70.1% | viability [11, 27] 66.7% | viability [11, 29] 96.3% | viability [11, 30] 67.5% | viability [11, 31] 69.5% | viability [11, 33] 94.8% | viability [11, 34] 62.7% | viability [11, 35] 63.1% | viability [11, 37] 94.2% | viability [11, 38] 6.05% | viability [11, 39] 46% | viability [11, 40] 8.68% | viability [11, 41] 66.6% | viability [11, 42] 3.87% | viability [11, 43] 22.5% | viability [11, 44] 0.219% | viability [11, 45] 6.79%
-10.2: SSMD [8]
6000: cell count [8]

CNC1CCC(N(Cc2cccc(-c3ccncc3)c2)C(=O)c2sc3c(F)ccc(F)c3c2Cl)CC1 (centres undefined)
active: AC50 [1] 23.5 µM | AC50 [2] 14.8 µM | AC50 [3] 26.4 µM | AC50 [4] 23.5 µM | AC50 [6] 18.6 µM | AC50 [9] 23.5 µM | AC50 [7] 26.3 µM

O=C(NCCCNc1nc(Nc2cccc(NC(=O)N3CCCC3)c2)ncc1I)c1cccs1
2780: cell count ([12]; measured here: total cells with miR-34 induction, stronger effect = lower value)
-3.5: SSMD [8]
active: AC50 [1] 16.6 µM | AC50 [2] 20.9 µM | AC50 [3] 23.5 µM | AC50 [4] 14.8 µM | AC50 [6] 3.72 µM | AC50 [9] 20.9 µM | viability [11, 16] 91.2% | viability [11, 17] 89.1% | viability [11, 20] 97.1% | viability [11, 21] 94.8% | viability [11, 23] 97.8% | viability [11, 24] 97.7% | viability [11, 32] 99.5% | viability [11, 36] 98.3% | viability [11, 37] 99.8% | viability [11, 40] 85.2% | viability [11, 41] 99.1% | viability [11, 42] 76.6% | viability [11, 44] 68.2% | viability [11, 45] 91.4%
7460: cell count [8]
-0.479: z-score ([13]; Rieske KO mouse fibroblast survival, CellTiter-Glo 72 h)
inactive: fold change ([12]; stronger effect = lower value, cell number ratio, induced over uninduced) 0.948 | plate-normalised HSF1 focus index [8] 0.877 | z-score ([13]; MELAS cybrid survival, CellTiter-Glo 48 h, stronger effect = higher value) -0.385 | viability [11, 14] 115% | viability [11, 15] 106% | viability [11, 18] 116% | viability [11, 19] 102% | viability [11, 22] 110% | viability [11, 25] 103% | viability [11, 26] 112% | viability [11, 27] 102% | viability [11, 28] 104% | viability [11, 29] 101% | viability [11, 30] 123% | viability [11, 31] 112% | viability [11, 33] 106% | viability [11, 34] 137% | viability [11, 35] 120% | viability [11, 38] 122% | viability [11, 39] 120% | viability [11, 43] 127%
2940: cell count ([12]; measured here: total cells without miR-34 induction)
1.03: fold change ([12]; measured here: relative caspase fold change +Dox/-Dox)

CC(C)(F)C[C@H](N[C@@H](c1ccc(-c2ccc(S(C)(=O)=O)cc2)cc1)C(F)(F)F)C(=O)NC1(C#N)CC1
inactive: outcome [1] | outcome [2] | outcome [3] | outcome [4] | outcome [6] | outcome [9] | outcome [7] | outcome [10]
